# According to PubChem BioAssay AID1508619 (National Center for Advancing Translational Sciences (NCATS), 2020):
# Records with an inconclusive call do not appear. Where a call stands in place of a potency, no number is given. The source made the active and inactive calls. The call rests on the fitted dose curve; in most records, active means well fitted inhibition curve with a large enough effect; inconclusive means small, poorly fitted or top-dose-only effect; inactive means no such curve, though single readings can be large or run the other way.
# Experiment: Counterscreen qHTS for Identification of Calcium Integrin Binding Protein 1 (CIB1) Competitor
# Settings: series mostly up to 114 µM
# From the text: Assay Provider: Ulhas P. Naik, PhD
# Sidney Kimmel Medical College
# Thomas Jefferson University, Philadelphia, PA
# Primary function of platelets is to maintain hemostasis. At the site of vascular injury, platelets adhere to adhesive proteins such as collagen and von Willebrand factor. Adherent platelets are activated and generate soluble platelet agonists such as thrombin, ADP and thromboxane A2. Following exposure of circulating platelets to these agonists, results in platelet shape change, granule secretion and activation of platelet integrin alphaIIb-beta3. Ligand binding to activated integrin alphaIIb-beta3 triggers outside-in signaling, leading to platelet aggregation, stabilization of platelet plug, and clot retraction. Upon atherosclerotic plaque rupture also causes platelet plug formation, which underlies a number of cardiovascular diseases such as myocardial infraction and stroke. A number of anti-platelet drugs such as aspirin, clopidogrel, prasugrel, vorapaxar, and eptifibatide are currently available to prevent the thrombotic complications. However, these anti-platelet agents have several limitations including inherent variability in individual responses, developing resistance, and serious bleeding side effects. For these reasons they are not suitable for long-term protection. Based on the experiences with current anti-platelet drugs, it appears that the most useful therapeutic approach is to intersect the secondary responses such as integrin outside-in signaling or recruitment of platelets by TxA2 and secreted ADP. Compounds, which can largely preserve the primary hemostatic function of platelets but inhibit secondary response will be most desired therapeutic agents for treatment of cardiovascular disease.
# CIB1 is a calcium integrin binding protein, which specifically interact with the alphaIIb subunit of integrin alphaIIb-beta3. Binding of CIB1 to alphaIIb regulates the outside-in signaling in platelets, which is needed for thrombus stabilization and thrombus growth. […] Therefore, we propose that discovery of a small molecule that can prevent the association of CIB1 and alphaIIb-beta3 will be a potential anti-platelet agent that can block the thrombus formation without undue effect on hemostasis.
# To develop fluorescence polarization (FP) assay using fluorescently labeled alphaIIb peptide and CIB1 protein. Using FP assay characterize the binding affinity, competitive inhibition, and acceptable Z factor (0.5 to1) in order to perform the HTS to identify small molecule compound that can prevent CIB1 binding to platelet integrin alphaIIb-beta3. Active compounds were re-acquired and validated using confirmatory and counterscreens (using 100 nM scrambled peptide).
# [1] Naik MU, Nigam A, Manrai P, et al. CIB1 deficiency results in impaired thrombosis: the potential role of CIB1 in outside-in signaling through integrin alpha IIb beta 3. J Thromb Haemost. 2009;7(11):1906-1914. doi:10.1111/j.1538-7836.2009.03581.
# SEQUENCE No. (1, 2, 3, etc.); […] (e.g., Cells, Incubation, Reagent, etc.); VALUE and DESCRIPTION.
# 1; Reagent; 3 uL; Protein or buffer (4/3x)
# 2; Compound; 46 nL; Control inhibitor / compound library
# 3; Time; 15 min; Room temperature incubation
# 4; Reagent; 1 uL; Fluorescent labeled peptide (4x)
# 5; Time; 1000 rpm; Centrifuge
# 6; Time; 15 min; Room temperature incubation
# 7; Detection; Ex 480/ Em 540; ViewLux Fluorescence Read
# NOTES (numbers refer to sequence above)
# 1; Protein Mixture: C1B1-GST (final concentrations of 1 uM). Buffer composition: 5 mM HEPES pH 7.4, 125 mM NaCl, 5 mM CaCl2, 0.01% Tween20.
# 2; Control Inhibitor: unlabeled peptide (final concentration range 17.4 nM to 572 uM). Compound Library final concentration range 18.3 nM to 114 uM.
# 3; Room temperature incubation.
# 4; Fluorescent Labeled Peptide: FITC-alphaIIb (final concentration of 100 nM). Sequence of Scrambled peptide: Acetyl-[…]-FITC (purity is 95.37%).
# 6; Room temperature incubation.
# […]
# Potency means the concentration at half of the fitted maximal effect.
row,Structure (SMILES),Potency
1,CSC(Cc1ccc(Cl)cc1)C(=O)Nc1ccc(Cl)cc1C(=O)O (stereo not given),inactive
2,NC(=O)C1CCN(c2ncc(Br)s2)CC1,39.8 µM (active)
3,O=[S+]([O-])(Nc1nccs1)c1ccc(NCc2cc(Cl)cc(Br)c2O)cc1,inactive
4,N#Cc1ccc(NS(=O)(=O)c2ccc(NC(=O)Cc3ccc(F)c(Cl)c3)cc2)cc1,inactive
5,CC(OC(=O)c1ccc(S(C)(=O)=O)c([N+](=O)[O-])c1)C(=O)NC1C2CC3CC(C2)CC1C3 (stereo not given),inactive
6,Cc1ccc(C(=O)NC(c2ccco2)c2cc(Cl)c3cccnc3c2O)cc1 (stereo not given),inactive
7,O=c1[nH]nc(Sc2ncc([N+](=O)[O-])s2)n1-c1ccc2c(c1)OCCO2,inactive
8,O=C1c2c(O)ccc(O)c2C(=O)c2c(NCCNCCO)ccc(NCCNCCO)c21,20 µM (active)
9,CCC(=O)NC(c1cccs1)c1cc(Br)c2cccnc2c1O (stereo not given),inactive
10,Cn1cnc(-c2nccc3c(=O)[nH]c(OCCCC(F)(F)F)nc23)c1,inactive
11,Cc1cc(=O)oc2cc(SC3=NS(=O)(=O)c4ccccc43)ccc12,inactive
12,O=C(NC(c1ccco1)c1cc(Cl)c2cccnc2c1O)c1cccs1 (stereo not given),inactive
13,Cc1cc2c(C(C)C)c(O)c(O)c(C=O)c2c(O)c1-c1c(C)cc2c(C(C)C)c(O)c(O)c(C=O)c2c1O,inactive
14,CCc1oc2ccccc2c1C(=O)c1cc(I)c(O)c(I)c1,100 µM (active)
15,Cc1ccc(S(=O)(=O)Nc2cnccc2C(=O)Nc2nc(-c3ccc(Cl)cc3)cs2)cc1,inactive
16,CN(C(=O)c1cccs1)c1cccnc1,44.7 µM (active)
17,Cc1ccccc1NC(=O)CN1C(=O)N/C(=C\c2cn(-c3cccc(C(=O)O)c3)cn2)C1=O,inactive
18,CC(=O)Nc1sc2c(c1-c1nc3ccccc3s1)CNC2,inactive
19,Cc1cnc(-c2ccccc2C(C)C)nc1NCc1ccc(-c2ccc(F)nc2)cc1,44.7 µM (active)
20,CC(C)(C)c1ccc(SC2=NS(=O)(=O)c3ccccc32)cc1,inactive

row,Structure (SMILES),Potency
1,Cc1ccc(C(=O)Nc2ccc(S(=O)(=O)O)c3cc(S(=O)(=O)O)cc(S(=O)(=O)O)c23)cc1NC(=O)c1cccc(NC(=O)Nc2cccc(C(=O)Nc3cc(C(=O)Nc4ccc(S(=O)(=O)O)c5cc(S(=O)(=O)O)cc(S(=O)(=O)O)c45)ccc3C)c2)c1,inactive
2,COc1ccc(NC(=O)c2[nH]c(C)c(C(C)=O)c2C)cc1[S+](=O)([O-])Nc1ccccc1C#N,inactive
3,CN(C)CCN1C(=O)c2cccc3cc(N)cc(c23)C1=O,inactive
4,C[C@H](Cc1ccc(O)c(O)c1)[C@@H](C)Cc1ccc(O)c(O)c1,12.6 µM (active)
5,O=C(O)Cc1ccc(CCNS(=O)(=O)c2ccc(Cl)cc2)cc1,inactive
6,O=C1CCCC2=C1C1(CCCOC1)N=C(Nc1nc3ccccc3o1)N2 (stereo not given),inactive
7,CN1CCCN(C(=O)c2cccc(-c3ccc(C=C4C(=O)Nc5ccc(Cl)cc54)o3)c2)CC1,35.5 µM (active)
8,O=C(O)c1ccccc1SC1=NS(=O)(=O)c2ccccc21,inactive
9,O=C(O)c1c(Cl)c(Cl)c(Cl)c(Cl)c1-c1c2cc(I)c(=O)c(I)c-2oc2c(I)c(O)c(I)cc12,inactive
10,O=[S+]([O-])(Nc1nccs1)c1ccc(NCc2cc(F)cc(Cl)c2O)cc1,inactive
11,COC(=O)c1ccc2c(c1)S(=O)(=O)N=C2Sc1cc(C)ccc1C,inactive
12,CN1CCN(c2ccc(-c3cc(O)c4ncccc4c3)cc2)CC1,inactive
13,O=[S+]([O-])(NCc1nccs1)c1ccc(Nc2nc(-c3ccccc3)cs2)cc1,50.1 µM (active)
14,Cc1ccc(OCCn2c(CCNC(=O)c3ccsc3)nc3ccccc32)cc1,inactive
15,Nc1ccc(O)c([N+](=O)[O-])c1,63.1 µM (active)
16,COc1ccc2nc(S(=O)Cc3ncc(C)c(OC)c3C)[nH]c2c1 (stereo not given),inactive
17,C[C@@H](NCc1cc2ccccc2[nH]1)c1cccc2ccccc12,inactive
18,O=S(=O)(Nc1nccs1)c1ccc(NCc2cc(Cl)ccc2O)cc1,inactive
19,O=C1CCCC2=C1C(c1cccnc1Br)N=C(Nc1nc3ccccc3o1)N2 (stereo not given),inactive
20,O=C1CCCC2=C1C(c1[nH]ncc1Cl)N=C(Nc1nc3ccccc3o1)N2 (stereo not given),inactive
